Laboratory results reported in PubChem BioAssay (EPA / NIEHS).
Active and inactive are the calls of the source. The calls were made as follows: active = hit-call score of the fitted dose curve at least 0.9, where 1 is the maximum; inactive = score below 0.9.

Test: Tanguay_ZF_120hpf_DP24: Oregon State University Tanguay Lab 24 Hour Post-fertilization zebrafish Assay for Delayed Development (AID 2284390)
Procedure: Tanguay_ZF_120hpf is a whole embryo, multiplexed endpoint assay using zebrafish larvae exposed for 120 hours post fertilization on a 96-well plate.Tanguay_ZF_120hpf_DP24 is […] measured or calculated from the Tanguay_ZF_120hpf assay. It is designed to make measurements of zebrafish development as detected with brightfield microscopy of developing zebrafish embryos.Data from the assay component Tanguay_ZF_120hpf_DP24 was analyzed into 1 assay endpoints. This assay endpoint, Tanguay_ZF_120hpf_DP24, was analyzed in the positive analysis fitting direction relative to DMSO as the negative control and baseline of activity. Using a type of morphology reporter, gain-of-signal activity can be used to understand changes in developmentals as they relate to the whole embryo. To generalize the intended target to other relatable targets, this assay endpoint is annotated to the zebrafish development intended target family, where the subfamily is embryonic morphogenesis.
Zebrafish husbandry: Tropical 5D wild-type adult zebrafish were housed in at an approximate density of 1000 per 100 gallon tank at the Sinnhuber Aquatic Research Laboratory, Oregon State University, Corvallis, OR. Each tank was kept at standard laboratory conditions of 28C on a 14-h light/10-h dark photoperiod in fish water consisting of reverse osmosis water supplemented with a commercially available salt (Instant Ocean). Spawning funnels were placed into the tanks the night prior, and embryos were collected and staged. To increase bioavailability, the chorion was enzymatically removed using pronase (63.6mg/ml, >/= 3.5U/mg, Sigma-Aldrich: P5147) at 4 hours post fertilization (hpf) using a custom automated dechorionator.Chemical exposures: Six hpf dechorionated embryos were placed 1 embryo per well in a 96-well plate prefilled with 90 ul of EM using automated embryo placement systems (AEPS). Ten microliters of each row of dilution plate 2 was added to 2 exposure plates. The final DMSO concentration used was 0.64% (vol/vol). Thirty-two embryos were also exposed to 5uM trimethyltin chloride (positive control). Plates were sealed to prevent evaporation and foil covered to reduce light exposure and kept in a 28C incubator. Embryos were statically exposed until 120 hpf. At 24 hpf, embryos were assessed for photomotor response using a custom photomotor response analysis tool (PRAT) and for developmental toxicity endpoints (MO24: mortality at 24 hpf, DP: developmental progression, SM: spontaneous movement, and NC: notochord distortion). At 120 hpf, locomotor activity was measured using Viewpoint Zebralab and assessed for 13 endpoints. Zebrafish acquisition and analysis program (ZAAP), a custom program designed to inventory, acquire, and manage zebrafish data, was used to collect developmental endpoints as either present or absent (i.e., binary responses were recorded). If mortality occurred for an embryo (at either 24 or 120 hpf), the non-mortality endpoints were not measured.

Row | SMILES | outcome | AC50
1 | CCN(CCO)S(=O)(=O)C(F)(F)C(F)(F)C(F)(F)C(F)(F)C(F)(F)C(F)(F)C(F)(F)C(F)(F)F | inactive | 
2 | O=C(O)C(F)(F)C(F)(F)C(F)(F)OC(F)(C(F)(F)F)C(F)(F)F | inactive | 
3 | FC(F)(F)C(F)(F)C(F)(F)C(F)(F)C(F)(F)C(F)(F)C(F)(F)CCI | inactive | 
4 | NC(=O)C(F)(F)C(F)(F)C(F)(F)F | inactive | 
5 | OCC(O)CC(F)(F)C(F)(F)C(F)(F)C(F)(F)F (configuration not stated) | inactive | 
6 | OCC(F)(F)C(F)(F)C(F)(F)CO | inactive | 
7 | OCC(F)(F)C(F)(F)C(F)(F)C(F)(F)C(F)(F)C(F)(F)CO | inactive | 
8 | O=C(F)C1(F)C(F)(F)C(F)(F)C(F)(F)C(F)(F)C1(F)F | inactive | 
9 | OCCCCC(F)(F)C(F)(F)C(F)(F)C(F)(F)F | inactive | 
10 | O=C(O)CCC(F)(F)C(F)(F)C(F)(F)F | inactive | 
11 | CN(C(=O)C(F)(F)C(F)(F)C(F)(F)F)[Si](C)(C)C | inactive | 
12 | COC(F)(C(F)F)C(F)(F)F (configuration not stated) | inactive | 
13 | O=S(=O)(Cl)C(F)(F)C(F)(F)C(F)(F)C(F)(F)C(F)(F)C(F)(F)C(F)(F)C(F)(F)F | inactive | 
14 | NS(=O)(=O)C(F)(F)C(F)(F)C(F)(F)C(F)(F)C(F)(F)C(F)(F)F |  | 57.6 µM (active)
15 | O=S(=O)(OCC(F)(F)F)C(F)(F)C(F)(F)C(F)(F)C(F)(F)F | inactive | 
16 | CNS(=O)(=O)C(F)(F)C(F)(F)C(F)(F)C(F)(F)C(F)(F)C(F)(F)C(F)(F)C(F)(F)F | inactive | 
17 | FC(F)(F)C(F)(F)C(F)(F)CC1CO1 (configuration not stated) | inactive | 
18 | C[Si](Cl)(Cl)CCC(F)(F)C(F)(F)C(F)(F)C(F)(F)C(F)(F)C(F)(F)F | inactive | 
19 | CCOC(=O)CC(=O)C(F)(F)C(F)(F)F | inactive | 

Row | SMILES | outcome | AC50
20 | O=C(O)C(F)(F)C(F)(F)C(F)(F)OC(F)(F)F | inactive | 
21 | NC(=O)C(F)(F)C(F)(F)C(F)(F)C(F)(F)C(F)(F)C(F)(F)C(F)(F)F | inactive | 
22 | O=S(=O)(O)CCC(F)(F)C(F)(F)C(F)(F)C(F)(F)F | inactive | 
23 | O=C(O)C(F)(F)C(F)(F)C(F)(F)C(=O)O | inactive | 
24 | FC(F)(F)C(F)(F)C(F)(F)C(F)(F)C(F)(F)C(F)(F)CC[Si](Cl)(Cl)Cl | inactive | 
25 | C=CC(=O)OCC(F)(F)C(F)(F)C(F)(F)C(F)(F)C(F)(F)C(F)(F)C(F)(F)C(F)F | inactive | 
26 | NC(=O)C(F)(F)C(F)(F)C(F)(F)C(F)(F)C(N)=O | inactive | 
27 | OCC(O)CC(F)(F)C(F)(F)C(F)(F)C(F)(F)C(F)(F)C(F)(F)C(F)(F)C(F)(F)F (configuration not stated) | inactive | 
28 | C=CC(=O)OCCC(F)(F)C(F)(F)C(F)(F)C(F)(F)F | inactive | 
29 | O=C(O)CCC(F)(F)C(F)(F)C(F)(F)C(F)(F)C(F)(F)C(F)(F)C(F)(F)F | inactive | 
30 | NC(O)(C(F)(F)F)C(F)(F)F | inactive | 
31 | NC(=O)C(F)(F)C(F)(F)C(F)(F)C(F)F | inactive | 
32 | OCC(F)(F)C(F)(F)C(F)(F)C(F)(F)C(F)(F)C(F)(F)C(F)(F)C(F)(F)CO | inactive | 
33 | OCCCC(F)(F)C(F)(F)C(F)(F)C(F)(F)C(F)(F)C(F)(F)C(F)(F)C(F)(F)F | inactive | 
34 | OC(O)C(F)(F)C(F)(F)F | inactive | 
35 | CO[Si](C)(CCC(F)(F)C(F)(F)C(F)(F)C(F)(F)C(F)(F)C(F)(F)F)OC | inactive | 
36 | O=S(=O)(O)CCC(F)(F)C(F)(F)C(F)(F)C(F)(F)C(F)(F)C(F)(F)C(F)(F)C(F)(F)F |  | 79.2 µM (active)
37 | C=CC(=O)OCC(F)(F)C(F)(F)C(F)(F)COC(=O)C=C |  | 14.1 µM (active)
